Among all 59,000 compounds or so, about 6,200 (11%) were called active. Inconclusive results (about 9%) are left out. Rule as the data show it: active = max dye-equivalent concentration above about 10 nM; inconclusive = mostly about 1.1 nM to 9.6 nM; inactive = weaker than that. Shown is part of a subset that was picked to be rich in actives.

The assay can be described thus: qHTS Assay for Spectroscopic Profiling in 4-MU Spectral Region. Particulars: compound autofluorescence, 340/450 nm, 4-MU equivalents; hits give high values. Put shortly:
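Compounds in 100 mM Tris, pH 8.0, incubated 15 min at room temperature, then fluorescence read at 340 nm excitation/450 nm emission. Signal converted to 4-MU dye-equivalent concentration using an on-plate six-point 4-MU standard curve.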
On the technique in general: In qHTS, concentration-response curves come from the screen itself.
With `CCC(C(=O)N1CCOCC1)n1c(C(=O)OC)cc2occc21` (configuration not stated), the max dye-equivalent concentration result was “inactive”.
For `Cc1cc2c(cc1C)NC(c1ccccn1)C1=C(CC(C)(C)CC1=O)N2` (configuration not stated), the max dye-equivalent concentration result was “inactive”.
`CCN(CC)S(=O)(=O)c1ccc2[nH]cc(C(=O)NCCc3ccccc3)c(=O)c2c1`: the max dye-equivalent concentration entry is “inactive”.
Turning to `Cc1nc2cnc(N3CCNCC3)nc2n(CCc2ccccc2)c1=O`, the max dye-equivalent concentration is 49 nM (active).
With `CNc1nc(-c2ccccc2OC)nc2ccccc12`, the max dye-equivalent concentration entry is “inactive”.
`CCOC(=O)C1CCN(C(=O)CC2C(=O)N(Cc3ccccc3)C(C)c3nc4ccccc4n32)CC1` (configuration not stated): the max dye-equivalent concentration entry is “inactive”.
For `O=C(CC1NCCNC1=O)Nc1ccc(Oc2ccccc2)cc1` (configuration not stated), the max dye-equivalent concentration entry was “inactive”.
On to `CCC12CN3CC(CC)(CN(C1)C31C(=O)N(C)c3ccc(C)cc31)C2=O` (configuration not stated), for which the max dye-equivalent concentration result is “inactive”.
Consider `CCOC(=O)c1c(C)[nH]c(C(=O)COc2ccc3c(c2)OCO3)c1C`, for which the max dye-equivalent concentration entry is “inactive”.
Take `O=C(c1ccco1)N1CCC2(CC1)CN(c1ncccn1)C2`: the max dye-equivalent concentration result is “inactive”.
On to `COc1ccccc1-c1c(C)nn2c(C)c(C(C)=O)cnc12`, for which the max dye-equivalent concentration entry was “inactive”.
Regarding `CC1CCCN(c2ccc(C(=O)NCCc3ccccc3)cn2)C1` (configuration not stated), the max dye-equivalent concentration entry is “inactive”.
On to `COc1cccc(Cn2c(=O)cnc3cncnc32)c1`, for which the max dye-equivalent concentration result was “inactive”.
Turning to `CC(C)CCNc1nc(N2CCCC2)c2c(c1C#N)CCN(C)C2`, the max dye-equivalent concentration was 24 nM (active).
`CN(C(=O)COc1nnc(-c2cccs2)c(-c2cccs2)n1)c1ccccc1`: the max dye-equivalent concentration result was “inactive”.
As to `COc1ccc(NC(=O)N2CC3(CCN(C(=O)c4cccn4C)CC3)C2)cc1`, the max dye-equivalent concentration entry is “inactive”.
In the case of `CN1CCN(CCCNC(=O)c2cc3c(=O)oc4ccccc4c3s2)CC1`, the max dye-equivalent concentration result was “inactive”.
`Cn1nnnc1SCC(=O)N1CCN(C(c2ccccc2)c2ccccc2)CC1`: the max dye-equivalent concentration entry is “inactive”.
Regarding `C/C(N)=C(\C#N)C(=O)NCCc1ccccn1`, the max dye-equivalent concentration was 46 nM (active).
Regarding `CCOC(=O)c1c(C)[nH]c(C)c1C(=O)CSc1nc(N)cc(N)n1`, the max dye-equivalent concentration entry is “inactive”.
The entry for `O=C(c1ccncc1)N1CCC2(CCCN(C(c3ccccc3)c3ccccc3)C2)CC1` is “inactive”; for `CCCCn1c(SCC(=O)NCCc2ccc(OC)c(OC)c2)nc2c1c(=O)n(C)c(=O)n2C` it is “inactive”; for `Cc1ccc2nc(S(=O)(=O)O)[nH]c2c1` it is “inactive”.
With `CCc1nnc(NC(=O)c2ccc(S(=O)(=O)NC3CCCCC3)cc2)s1`, the max dye-equivalent concentration result is “inactive”.
Consider `Cc1cc(NC(=O)c2cnn3cccnc23)n(-c2ccccc2)n1`, for which the max dye-equivalent concentration result is “inactive”.
The entry for `O=c1c(CCc2ccccc2)nc2cncnc2n1C1CC1` is “inactive”; for `CCOC(=O)N1CCN(CC(=O)n2c(C)c(C)c3ccccc32)CC1` it is “inactive”; for `COc1ccccc1CNC(=O)CCCn1c(=O)c2ccccc2n(CC(=O)NC2CCCC2)c1=O` it is “inactive”.
Consider `O=C(Oc1ccc2c(c1)CN(Cc1ccccc1)CO2)c1ccccc1`, for which the max dye-equivalent concentration result is “inactive”.
Turning to `Cc1nnc(NC2=NCCCCC2)o1`, the max dye-equivalent concentration result is “inactive”.
`c1ccc(CCc2nc(-c3ccncc3)no2)cc1`: the max dye-equivalent concentration entry is “inactive”.
As to `COc1ccc2nc(NC3=NCN(CC4CCCO4)CN3)nc(C)c2c1` (configuration not stated), the max dye-equivalent concentration was 92 nM (active).
As to `CC1=NCCN1S(=O)(=O)c1ccc(Br)c(C)c1`, the max dye-equivalent concentration result was “inactive”.
For `Oc1ccc(Cn2cc[nH]c2=S)cc1`, the max dye-equivalent concentration entry is “inactive”.
`N#Cc1c(N)sc2c1CCN(C(=O)OCc1ccccc1)C2`: the max dye-equivalent concentration entry was “inactive”.
As for `c1cncc(-c2nc(N3CCNCC3)c3ccccc3n2)c1`, the max dye-equivalent concentration entry was “inactive”.
In the case of `CCOC(=O)CSc1nnc(NC(=O)c2cccc(S(=O)(=O)N3CCCC3)c2)s1`, the max dye-equivalent concentration entry was “inactive”.
Take `Nc1nonc1-c1noc(-c2ccc(Br)o2)n1`: the max dye-equivalent concentration result was “inactive”.
With `O=C(O)C1CCN(c2ncnc3ccc(-c4ccccc4C(F)(F)F)cc23)CC1`, the max dye-equivalent concentration result is “inactive”.
The value for `O=C(C1CCCO1)N1CCC(c2nc3ccccc3[nH]2)CC1` (configuration not stated) was “inactive”; that for `O=c1c(-c2ccc(F)cc2)nc2cnc(N3CCNCC3)nc2n1Cc1cccs1` was 15 nM (active).
Consider `COC(=O)c1ccccc1NC(=O)C1CCN(S(=O)(=O)c2cc(OC)ccc2OC)CC1`, for which the max dye-equivalent concentration entry is “inactive”.
Regarding `Cn1c(COc2ccc(Cl)cc2)nc2ccccc2c1=O`, the max dye-equivalent concentration entry was “inactive”.
As for `NC(=O)COc1ccc2c3c(c(=O)oc2c1)CCCCC3`, the max dye-equivalent concentration is 26 nM (active).
The value for `O=C(CSC1=Nc2ccccc2C2=NC(c3ccccc3)C(=O)N12)NCC1CCCO1` (configuration not stated) was 750 nM (active).
For `COCCn1c(=O)c(CCc2ccccc2)nc2cnc(N3CCNCC3)nc21`, the max dye-equivalent concentration is 56 nM (active).
Turning to `C=CCn1c(SCc2nnc(-c3ccccc3)o2)nnc1C(O)c1ccccc1` (configuration not stated), the max dye-equivalent concentration entry is “inactive”.
Take `CCN(CC)S(=O)(=O)c1cc(C(=O)Nc2ccccn2)ccc1C`: the max dye-equivalent concentration entry was “inactive”.
The value for `Cc1nc2cnc(N3CCN(C)CC3)nc2n(C[C@H]2CCCO2)c1=O` was 48 nM (active); that for `O=C(Cn1cnc2c(cnn2-c2ccccc2)c1=O)NCc1ccccc1` was “inactive”.
`Cc1ccc(C(=O)CSc2nnc(Cn3nnc4ccccc43)n2C)cc1`: the max dye-equivalent concentration entry is “inactive”.
`CC1(C)CC(=O)c2cc(OCC(=O)NCC3CCCO3)ccc2O1` (configuration not stated): the max dye-equivalent concentration is 1700 nM (active).
